The text below walks through data of PubChem BioAssay AID1347423 (Functional Genomics Laboratory (NCATS/FGL), 2020).

Out of some 52,000 sequences screened, about 210 (0.4%) were called active. The sample as a whole holds a higher share of actives than the screen did. A number with no mark means an inactive call.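 The calls were made as follows: active = gene whose silencing raises cell survival under the drug, median off-target-corrected z-score across its silencing RNAs 2 or more; inactive = the rest.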

A short description of this assay: Resistance to Poly (ADP-Ribose) Polymerase inhibitor: Gene Identification via Genome-wide siRNA Screen. The following applies: mouse BRCA2 R2336H ES cells, olaparib, CellTiter-Glo viability; hits give high values. In short, it runs like this: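 Genome-wide siRNA screen (3 siRNAs/gene, 20 nM) in mouse ES cells carrying hypomorphic BRCA2 R2336H; olaparib 500 nM added 48 h post-transfection, CellTiter-Glo viability 72 h later. Normalized to plate-median negative control; MAD z-scores, gene median, seed-adjusted.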
As to CCUACAUUCACCAAAAGGUTT against Usp9y, the z-score was 0.561.

As for “GCAUGAUUUAGAUCGAGUATT against Uqcrfs1”, the z-score is -1.17.

In the case of “GGACCUAUUUCUCUGCUCCTT against E330026B02Rik”, the z-score is -0.251.

Regarding GGGACCCUUCUACAAAAACTT against Pias3, the z-score is 2.3 (active).

For “CCACACUGAGGACUAUAUUTT against Cstf1”, the z-score was 0.623.

For GCCUCAUUGAAAGGAUCCATT against GnT-IX, the z-score was -0.888.

For the sequence CCAACUCGUUAUCACUAUATT against 1700001D09Rik, the z-score is -0.0393.

GGAUGUCACAACAGUUAUGTT against Otog: the z-score was 1.4.

As to GGUCCUUCCAUAGUGACGCTT against Igfbp7, the z-score is 0.24.

Take GCUGAUUUCCAAAGAUAAUTT against Glycam1: the z-score is 0.301.

In the case of GCUGAAACCUCAUGAGGAGTT against Ptpn9, the z-score was 3.06 (active).

For GGAGAACACUUUAAUGCUGTT against 9230106D23Rik, the z-score is 0.667.

For “GGAGGAUACCUUCUUCUACTT against Mta3”, the z-score was 0.46.

Regarding “CCCUAAGUUCUCGUUUCUGTT against Cherp”, the z-score was 1.57.

As to CCUUCUGGCCCAGACGAUUTT against Pxmp2, the z-score is -0.173.

With “CGGCAGUGUUAAAACAUGATT against Fgfr2”, the z-score is 0.114.

Take “GGUAAUUUGUUUGUGGUGATT against Mtnr1b”: the z-score is -0.531.

With GCUACAAGCGAUAUAUUCCTT against Jak1, the z-score was 2.92 (active).

For CGGACUAAGUUUCAAAUCGTT against Pcdha2, the z-score was -0.594.

“GGGAACAGCAUCUCUGUCATT against E130115E03Rik”: the z-score was -0.944.

“GGCUAUAUCAAUGAAUUUGTT against Polr3b”: the z-score is 0.129.

With GGCUAAUGUGCUCUCUCAUTT against Olfr644, the z-score was 1.28.

Turning to GGUCCCAGUGUCAUGUCUUTT against Cdipt, the z-score is 0.00151.

Consider GGAGAUGCUGGACUGCUUUTT against Htr1b, for which the z-score was -0.751 (active).

For GGUCAUAGGUACGUAUCCGTT against 6430529G09Rik, the z-score was -0.0313.

Regarding GUUGAGGACUUCUUGCUGGTT against Cmar, the z-score is -1.03.

For GGUGUUCGGUGUCCUGGAATT against Pctp, the z-score is -1.75.

“GGAGCCAUGACUUUUCACUTT against Sec22l1”: the z-score is 0.164.

In the case of “GGACUGGUUCUUCAGUACCTT against Cradd”, the z-score is 2.24.

For the sequence “GCUAUUAUUGCAAUGUCAGTT against Trim38”, the z-score is -0.00296.

As for GCCAGAAACUAAUGAGAUCTT against 1110001E17Rik, the z-score is 1.17 (active).

In the case of GCUGACCCAGCUAUGUACUTT against 4930519N13Rik, the z-score is -0.26.

For the sequence GCCUUCAAAUGAAGGAAGGTT against Olfr699, the z-score was -0.519.

Regarding GCGACUACUUAGACACUUUTT against 4732481H14Rik, the z-score is -1.94.

On to GCAAAGCUGAUGGACUCAATT against 2410018M08Rik, for which the z-score was -0.965.

Take GCAGCUCCAAAUCCUGUUCTT against Asb16: the z-score was -1.78 (active).

Consider GCACCUUAAAAAUGAAGAUTT against D12Ertd551e, for which the z-score is -0.616.

Take GCUACUGAGUUAUAGAAAGTT against Olfr1316: the z-score is 0.323.

For GGAGAUGACGUGAAAACAATT against Srf, the z-score was 1.93.

For the sequence GUAUGAUGCACUCCAGUUGTT against Hdac8, the z-score is -1.38.

For CUGUAAGGCGGAUAAGACCTT against 2610017I09Rik, the z-score was -0.52.

Consider “GGCAACUUUGUUAUAUACATT against Sh2bp1”, for which the z-score was -0.76.

In the case of “GGGUUCAAGAGAUGAUAUUTT against Usp11”, the z-score is 2.47 (active).

Consider “GCUGUCCACUGCUUAAAUCTT against Isyna1”, for which the z-score was 0.392.

Regarding GGACAAGAACUACAUUGAGTT against Eefsec, the z-score is 2.12.

Regarding CGUUGAUUUCCAAAGCUGUTT against Kcnc2, the z-score is 0.168.

Consider CCGCAUGACACGACAUGUATT against BC034097, for which the z-score is 2.56 (active).

As for “GCCACCCACCUAAAAUCAATT against BC025872”, the z-score was 0.573.

As for GGACUGUCAGUACUGUCAATT against E030025L21Rik, the z-score was -0.201.
